Measured values taken from PubChem BioAssay (Tox21).
Records with an inconclusive call do not appear. Where a call stands in place of a potency, no number is given. Calls of active or inactive are those of the source. Calls come from the whole dose curve; as a rule, active = well fitted cell-killing curve with a large enough effect in the repeat runs; inconclusive = weak or mixed curves, or effect the other way; inactive = flat fitted curve, though single readings scatter.

Columns and labels:
[1] = cAMP Responsive Elements (CRE) small molecule antagonists, cell-based qHTS assay: qHTS cell viability counter screen (AID 2060913); note: nearly all actives have a fitted effect of over 40% in size
Procedure, shortened: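 Steps: cells plated and held 18 hrs at 37 C/5% CO2; compounds and NKH477 (0.25 uM final) added; 3 hrs incubation; reporter substrate read; CellTiter-Glo added to measure cytotoxicity by luminescence.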

[2] = cAMP Responsive Elements (CRE) small molecule agonists, cell-based qHTS assay: qHTS cell viability counter screen (AID 2060914);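 note: viability read after 3 h of compound exposure; nearly all actives have a fitted effect of over 50% in size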
Procedure, shortened: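 Cytotoxicity counter screen multiplexed with the CRE-bla reporter assay in HEK 293T cells: 3 h compound exposure at 37 °C, followed by CellTiter-Glo luminescence measured in the same wells.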

SMILES | Potency [1] | Potency [2]
CC(C)C(O)C(C)(C)CO (stereo unspecified) | inactive | inactive
N#Cc1cc2ccccc2c2ccccc12 | inactive | inactive
C=C(C)C(=O)OCCOCCOC(=O)C(=C)C | inactive | inactive
CCCCC(CC)COC(=O)C(C#N)=C(c1ccccc1)c1ccccc1 (stereo unspecified) | inactive | inactive
CCN(CC)C(=O)c1ccc(O)c(OC)c1 | inactive | inactive
CCO[Si](OCC)(OCC)OCC | inactive | inactive
Clc1ccc(Cn2c(CN3CCCC3)nc3ccccc32)cc1 | inactive | inactive
C[C@@H]1O[C@@H](OC[C@H]2O[C@@H](Oc3c(-c4ccc(O)c(O)c4)oc4cc(O)cc(O)c4c3=O)[C@H](O)[C@@H](O)[C@@H]2O)[C@H](O)[C@H](O)[C@H]1O | inactive | inactive
Cc1c(N)cccc1N | inactive | inactive
C[Si]1(C)O[Si](C)(C)O[Si](C)(C)O[Si](C)(C)O1 | inactive | inactive
CCC(=O)OCc1ccc(OC)cc1 | inactive | inactive
C=CC(=O)OCCOc1ccccc1 | inactive | inactive
Cc1cc(CCCOc2c(C)cc(-c3noc(C(F)(F)F)n3)cc2C)on1 | inactive | inactive
C/C=C/C(=O)OCC(C)C | inactive | inactive
O=S(=O)(O)c1cccc2ccccc12 | inactive | inactive
Cc1ccc(C(C)c2ccc(C)c(C)c2)cc1C | inactive | inactive
CC(=O)NCc1c(I)c(NC(C)=O)c(I)c(C(=O)O)c1I | inactive | inactive
Cc1ccc(C)c(O)c1C | inactive | inactive
CCCCc1ccc2cccc(S(=O)(=O)O)c2c1 | inactive | inactive
O=C(CCN1CCN(CCO)CC1)N1c2ccccc2Sc2ccc(C(F)(F)F)cc21 | inactive | inactive
CCO/C=C1\N=C(c2ccccc2)OC1=O | inactive | inactive
CCC(C)OC(C)CC (stereo unspecified) | inactive | inactive
CCCCc1cc2ccccc2c(OCCN(C)C)n1 | inactive | inactive
[O-][n+]1cccc(CO)c1 | inactive | inactive
CC(C)CCCO | inactive | inactive
CC(C)C(=O)OCc1ccccc1 | inactive | inactive
O=c1cc[nH]c(=O)[nH]1 | inactive | inactive

SMILES | Potency [1] | Potency [2]
OC1(c2ccc(Cl)cc2)CCNCC1 | inactive | inactive
CC1CCC(C(C)(C)O)CC1 (stereo unspecified) | inactive | inactive
CC(=O)OCCCc1ccccc1 | inactive | inactive
C[C@@H]1O[C@@H](O[C@@H]2[C@@H](O)[C@H](OCCc3ccc(O)c(O)c3)O[C@H](CO[C@@H]3O[C@H](CO)[C@@H](O)[C@H](O)[C@H]3O)[C@H]2OC(=O)/C=C/c2ccc(O)c(O)c2)[C@H](O)[C@H](O)[C@H]1O | inactive | inactive
C=CCCCCCCCCC=O | inactive | inactive
Oc1cccc(O)c1O | inactive | inactive
COCC(C)O (stereo unspecified) | inactive | inactive
C[N+](C)(C)CC(O)CC(=O)[O-] (stereo unspecified) | inactive | inactive
CC[N+](C)(C)c1cccc(O)c1 | inactive | inactive
CCCCO | inactive | inactive
COc1cccc(N)c1 | inactive | inactive
Oc1ccc(O)cc1 | inactive | inactive
O=C1CCCCCCCCCCCN1 | inactive | inactive
CN1[C@@H]2CC[C@H]1CC(OC(=O)C(CO)c1ccccc1)C2 (stereo partly specified) | inactive | inactive
Nc1cc(Cl)cc(S(=O)(=O)O)c1O | inactive | inactive
Cc1ccccc1N=Nc1ccc(N=Nc2c(O)ccc3ccccc23)c(C)c1 | inactive | inactive
CCOc1ccc(NC(C)=O)cc1N | inactive | inactive
Cc1occc1C(=O)Nc1ccc(C(=O)N2CCC(F)(F)/C(=C\C(=O)N3CCC(N4CCCCC4)CC3)c3ccccc32)cc1 | inactive | inactive
COc1cc2c(cc1OC)-c1cc(=Nc3c(C)cc(C)cc3C)n(C)c(=O)n1CC2 | inactive | inactive
CCNc1nc(NC(C)CC)nc(OC)n1 (stereo unspecified) | inactive | inactive
CC(=O)Oc1cccc(C)c1 | inactive | inactive
CCOC(/C=C(\C)CCC=C(C)C)OCC | inactive | inactive
O | inactive | inactive
COc1cc(OC)nc(NC(=O)NS(=O)(=O)Nc2ccccc2C(=O)N(C)C)n1 | inactive | inactive
CCn1cc(C(=O)O)c(=O)c2cc(F)c(N3CCNCC3)nc21 | inactive | inactive
COC[C@H](c1ccc(C(F)(F)F)cc1)N1CCN(C2(C)CCN(C(=O)c3c(C)ncnc3C)CC2)C[C@H]1C | inactive | inactive
